# From PubChem BioAssay (EPA / NIEHS)
# Inconclusive results are not listed. Calls of active or inactive are those of the source. The calls were made as follows: active = hit-call score of the fitted dose curve at least 0.9, where 1 is the maximum; inconclusive = response in the unintended direction; inactive = score below 0.9.
# Assays:
# [1] = target: human Retinoic Acid Receptor beta (RARb), RARB (gene 5915) (UniProt P10826); assay: ATG_RARb_TRANS: Attagene TRANS-FACTORIAL HepG2 Assay for human Retinoic Acid Receptor beta (AID 2283004)
# How it was run: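 Fluorescent capillary-electrophoresis detection of GAL4-UAS reporter mRNA defines the endpoint, with induction over DMSO-treated wells scored as activity. Transiently transfected human hepatoma HepG2 cells expressing exogenous NR–Gal4 proteins are exposed to test chemicals for 24 h.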
# [2] = target: Peroxisome proliferator-activated receptor gamma (Homo sapiens) (UniProt P37231); assay: ATG_PPARg_TRANS: Attagene TRANS-FACTORIAL HepG2 Assay for human Peroxisome Proliferator-activated Receptor-gamma (PPARg) (AID 2283007)
# How it was run: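 HepG2 cells are transiently transfected with GAL4-UAS reporter units driven by chimeric NR-Gal4 fusions and dosed for 24 h. Reporter mRNA is quantified by RT-PCR, 6-FAM labelling, HpaI digestion and capillary electrophoresis. Induction is scored against DMSO.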
# [3] = target: human RAR-related Orphan Receptor beta (RORb), RORB (gene 6096) (UniProt Q92753); assay: ATG_RORb_TRANS: Attagene TRANS-FACTORIAL HepG2 Assay for human RAR-related Orphan Receptor beta (RORb) (AID 2283010)
# How it was run: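 Multiplexed transcription-factor reporter assay: HepG2 cells transiently carrying NR-Gal4/GAL4-UAS constructs, 24 h treatment, mRNA quantified by RT-PCR plus capillary electrophoresis fluorescence; activity scored as induction over DMSO.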
# [4] = target: human RAR-related Orphan Receptor gamma (RORg), RORC (gene 6097) (UniProt P51449); assay: ATG_RORg_TRANS: Attagene TRANS-FACTORIAL HepG2 Assay for human RAR-related Orphan Receptor gamma (RORg) (AID 2283011)
# How it was run: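 Chimeric RORg-Gal4 transactivation in transfected HepG2; 24 h exposure; RT-PCR/capillary electrophoresis readout of reporter mRNA, DMSO baseline.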
# [5] = target: human Thyroid Receptor alpha (THRa1), THRA (gene 7067) (UniProt P10827); assay: ATG_THRa1_TRANS: Attagene TRANS-FACTORIAL HepG2 Assay for human Thyroid Receptor alpha (THRa1) (AID 2283014)
# How it was run: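 Measured here is mRNA from a GAL4-UAS reporter in transfected HepG2 cells carrying a Gal4-fused receptor, 24 h post-dose. DMSO served as negative control and baseline.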
# [6] = target: human Vitamin D Receptor (VDR), VDR (gene 7421) (UniProt P11473); assay: ATG_VDR_TRANS: Attagene TRANS-FACTORIAL HepG2 Assay for human Vitamin D Receptor (VDR) (AID 2283022)
# How it was run: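 Multiplexed TRANS reporter in HepG2; 24 h treatment; reporter mRNA by RT-PCR plus capillary electrophoresis; upregulation scored relative to DMSO.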
# [7] = target: Nuclear receptor subfamily 1 group I member 2 (Homo sapiens) (UniProt O75469); assay: ATG_PXR_TRANS: Attagene TRANS-FACTORIAL HepG2 Assay for human Pregnane X Receptor (PXR) (AID 2283008)
# How it was run: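 Multiplexed TRANS reporter panel in HepG2; this component tracks PXR-Gal4-driven reporter mRNA after 24 h dosing, measured by RT-PCR with capillary electrophoresis fluorescence, fitted against DMSO.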
# [8] = target: human Retinoic Acid Receptor gamma (RARg), RARG (gene 5916) (UniProt P13631); assay: ATG_RARg_TRANS: Attagene TRANS-FACTORIAL HepG2 Assay for human Retinoic Acid Receptor gamma (RARg) (AID 2283009)
# How it was run: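 Gain-of-signal relative to DMSO is reported from fluorescent capillary electrophoresis of RT-PCR reporter products. These came from HepG2 cells expressing transfected RARg-GAL4 chimeras with UAS reporters, harvested 24 h after dosing.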
# [9] = target: Retinoic acid receptor RXR-alpha (Homo sapiens) (UniProt P19793); assay: ATG_RXRa_TRANS: Attagene TRANS-FACTORIAL HepG2 Assay for human Retinoid X Receptor alpha (RXRa) (AID 2283012)
# How it was run: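 Chimeric NR-GAL4 trans-activation in HepG2, 24 h treatment; reporter transcripts quantified by fluorescence on capillary electrophoresis, analysed for upward change from DMSO.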
# [10] = target: Retinoic acid receptor alpha (Homo sapiens) (UniProt P10276); assay: ATG_RARa_TRANS: Attagene TRANS-FACTORIAL HepG2 Assay for human Retinoic Acid Receptor alpha (RARa) (AID 2283005)
# How it was run: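 HepG2 cells transiently transfected with multiple reporter units expressing chimeric RARα-GAL4 fusion, with GAL4-UAS-driven reporters. After 24 h compound exposure, reporter mRNA induction quantified by RT-PCR and capillary electrophoresis with fluorescent labeling; gain-of-signal fitted relative to DMSO control.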
# [11] = target: human Retinoid X Receptor beta (RXRb), RXRB (gene 6257) (UniProt P28702); assay: ATG_RXRb_TRANS: Attagene TRANS-FACTORIAL HepG2 Assay for human Retinoid X Receptor beta (RXRb) (AID 2283013)
# How it was run: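 After a 24 h incubation with test chemical, transfected HepG2 cells carrying NR-Gal4 fusions and GAL4-UAS reporter transcription units yield RNA whose reporter cDNA is FAM-labelled, HpaI-cut and sized by capillary electrophoresis; increases over DMSO are scored.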
# Chain of human Retinoic Acid Receptor beta (RARb), RARB (gene 5915) (P10826 whole entry, looked up, the tested form may be a part): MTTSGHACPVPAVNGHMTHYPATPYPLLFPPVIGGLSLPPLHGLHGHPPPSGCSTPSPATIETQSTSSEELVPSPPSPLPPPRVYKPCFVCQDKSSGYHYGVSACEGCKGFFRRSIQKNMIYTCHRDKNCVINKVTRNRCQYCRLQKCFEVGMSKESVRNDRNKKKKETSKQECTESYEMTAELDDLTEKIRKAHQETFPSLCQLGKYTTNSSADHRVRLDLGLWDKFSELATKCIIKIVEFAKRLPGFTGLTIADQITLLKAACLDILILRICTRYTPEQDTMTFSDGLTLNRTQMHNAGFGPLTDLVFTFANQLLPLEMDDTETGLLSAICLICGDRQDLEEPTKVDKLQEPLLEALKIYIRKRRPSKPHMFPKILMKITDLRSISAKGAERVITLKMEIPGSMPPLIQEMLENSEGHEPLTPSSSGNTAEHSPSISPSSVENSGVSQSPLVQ
# Chain of human Retinoid X Receptor beta (RXRb), RXRB (gene 6257) (P28702 whole entry, looked up, the tested form may be a part): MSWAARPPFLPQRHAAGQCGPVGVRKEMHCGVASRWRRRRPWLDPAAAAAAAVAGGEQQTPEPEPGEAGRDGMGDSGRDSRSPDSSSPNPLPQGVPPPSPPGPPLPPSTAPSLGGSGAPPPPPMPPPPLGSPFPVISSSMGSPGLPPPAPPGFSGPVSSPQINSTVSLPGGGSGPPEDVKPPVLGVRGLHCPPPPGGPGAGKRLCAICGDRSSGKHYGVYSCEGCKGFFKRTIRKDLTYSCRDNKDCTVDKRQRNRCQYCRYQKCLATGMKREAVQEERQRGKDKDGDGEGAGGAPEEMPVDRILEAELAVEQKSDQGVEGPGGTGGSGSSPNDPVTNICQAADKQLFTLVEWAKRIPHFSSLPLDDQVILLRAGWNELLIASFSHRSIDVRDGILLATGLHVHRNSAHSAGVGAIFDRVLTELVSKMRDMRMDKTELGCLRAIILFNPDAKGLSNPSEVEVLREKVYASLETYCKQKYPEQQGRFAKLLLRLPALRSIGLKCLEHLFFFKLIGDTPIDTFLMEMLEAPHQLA
# Chain of human RAR-related Orphan Receptor beta (RORb), RORB (gene 6096) (Q92753 whole entry, looked up, the tested form may be a part): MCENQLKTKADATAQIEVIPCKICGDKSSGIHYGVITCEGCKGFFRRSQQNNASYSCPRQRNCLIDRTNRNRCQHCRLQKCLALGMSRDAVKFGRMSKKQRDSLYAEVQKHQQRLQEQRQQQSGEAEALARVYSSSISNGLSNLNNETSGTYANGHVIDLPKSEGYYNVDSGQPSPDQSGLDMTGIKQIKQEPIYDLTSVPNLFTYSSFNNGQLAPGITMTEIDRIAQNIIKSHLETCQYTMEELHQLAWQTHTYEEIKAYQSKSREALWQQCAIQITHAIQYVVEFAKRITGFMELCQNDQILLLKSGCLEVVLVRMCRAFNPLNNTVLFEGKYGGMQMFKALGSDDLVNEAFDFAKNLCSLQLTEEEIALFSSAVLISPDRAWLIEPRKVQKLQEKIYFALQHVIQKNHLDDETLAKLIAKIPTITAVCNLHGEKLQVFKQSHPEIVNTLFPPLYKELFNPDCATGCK
# Chain of human Thyroid Receptor alpha (THRa1), THRA (gene 7067) (P10827 whole entry, looked up, the tested form may be a part): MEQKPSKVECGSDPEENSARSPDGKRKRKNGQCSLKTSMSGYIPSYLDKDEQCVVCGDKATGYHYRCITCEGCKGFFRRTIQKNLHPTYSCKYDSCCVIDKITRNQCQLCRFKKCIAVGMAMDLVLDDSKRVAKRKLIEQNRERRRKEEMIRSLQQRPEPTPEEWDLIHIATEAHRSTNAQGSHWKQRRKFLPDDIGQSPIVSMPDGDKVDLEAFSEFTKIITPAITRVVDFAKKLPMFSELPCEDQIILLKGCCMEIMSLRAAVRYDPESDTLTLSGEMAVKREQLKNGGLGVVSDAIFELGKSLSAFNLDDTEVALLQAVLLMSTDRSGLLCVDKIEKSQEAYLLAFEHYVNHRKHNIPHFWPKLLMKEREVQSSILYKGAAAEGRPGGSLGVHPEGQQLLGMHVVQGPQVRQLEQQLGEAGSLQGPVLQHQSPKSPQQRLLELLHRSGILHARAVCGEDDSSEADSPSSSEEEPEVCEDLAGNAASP
# Chain of Nuclear receptor subfamily 1 group I member 2 (Homo sapiens) (O75469 whole entry, looked up, the tested form may be a part): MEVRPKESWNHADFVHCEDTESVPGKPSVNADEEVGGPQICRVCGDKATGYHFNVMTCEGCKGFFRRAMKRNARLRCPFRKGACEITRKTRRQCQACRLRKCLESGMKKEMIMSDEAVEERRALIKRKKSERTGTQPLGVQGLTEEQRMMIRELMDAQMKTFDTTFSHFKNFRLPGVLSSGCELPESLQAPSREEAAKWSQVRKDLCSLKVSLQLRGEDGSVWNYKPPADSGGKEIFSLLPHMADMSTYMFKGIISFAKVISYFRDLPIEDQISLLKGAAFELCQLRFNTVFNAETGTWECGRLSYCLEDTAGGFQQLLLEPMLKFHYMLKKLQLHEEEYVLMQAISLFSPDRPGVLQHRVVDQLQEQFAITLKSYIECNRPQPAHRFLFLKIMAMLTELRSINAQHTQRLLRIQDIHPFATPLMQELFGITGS
# Chain of human RAR-related Orphan Receptor gamma (RORg), RORC (gene 6097) (P51449 whole entry, looked up, the tested form may be a part): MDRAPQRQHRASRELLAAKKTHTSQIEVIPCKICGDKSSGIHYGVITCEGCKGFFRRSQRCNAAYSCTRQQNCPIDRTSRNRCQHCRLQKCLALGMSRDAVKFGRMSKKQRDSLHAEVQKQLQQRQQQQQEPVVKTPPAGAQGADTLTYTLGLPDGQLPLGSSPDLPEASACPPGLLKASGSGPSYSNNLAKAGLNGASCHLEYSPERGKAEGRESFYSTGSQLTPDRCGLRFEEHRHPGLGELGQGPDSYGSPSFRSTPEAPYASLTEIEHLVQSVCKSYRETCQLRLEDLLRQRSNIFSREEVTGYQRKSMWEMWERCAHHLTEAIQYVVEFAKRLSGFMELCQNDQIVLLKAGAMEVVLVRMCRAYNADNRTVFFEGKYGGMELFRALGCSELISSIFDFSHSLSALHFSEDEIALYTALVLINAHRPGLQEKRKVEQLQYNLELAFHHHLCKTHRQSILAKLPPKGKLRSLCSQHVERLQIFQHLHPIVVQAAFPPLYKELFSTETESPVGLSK
# Chain of human Retinoic Acid Receptor gamma (RARg), RARG (gene 5916) (P13631 whole entry, looked up, the tested form may be a part): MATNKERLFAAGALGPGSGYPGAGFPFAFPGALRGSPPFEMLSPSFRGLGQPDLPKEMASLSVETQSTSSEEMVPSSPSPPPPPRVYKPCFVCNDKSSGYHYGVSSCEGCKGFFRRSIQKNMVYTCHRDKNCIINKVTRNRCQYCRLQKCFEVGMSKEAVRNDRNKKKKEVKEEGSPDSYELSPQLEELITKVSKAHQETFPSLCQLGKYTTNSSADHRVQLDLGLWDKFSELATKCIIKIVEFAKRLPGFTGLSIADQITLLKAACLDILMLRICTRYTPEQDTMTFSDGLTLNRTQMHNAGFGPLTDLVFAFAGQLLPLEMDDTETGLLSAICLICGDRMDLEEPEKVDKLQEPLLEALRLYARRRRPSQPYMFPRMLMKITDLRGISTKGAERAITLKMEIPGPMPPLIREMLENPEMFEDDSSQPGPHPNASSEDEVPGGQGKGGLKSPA
# Chain of Peroxisome proliferator-activated receptor gamma (Homo sapiens) (P37231 whole entry, looked up, the tested form may be a part): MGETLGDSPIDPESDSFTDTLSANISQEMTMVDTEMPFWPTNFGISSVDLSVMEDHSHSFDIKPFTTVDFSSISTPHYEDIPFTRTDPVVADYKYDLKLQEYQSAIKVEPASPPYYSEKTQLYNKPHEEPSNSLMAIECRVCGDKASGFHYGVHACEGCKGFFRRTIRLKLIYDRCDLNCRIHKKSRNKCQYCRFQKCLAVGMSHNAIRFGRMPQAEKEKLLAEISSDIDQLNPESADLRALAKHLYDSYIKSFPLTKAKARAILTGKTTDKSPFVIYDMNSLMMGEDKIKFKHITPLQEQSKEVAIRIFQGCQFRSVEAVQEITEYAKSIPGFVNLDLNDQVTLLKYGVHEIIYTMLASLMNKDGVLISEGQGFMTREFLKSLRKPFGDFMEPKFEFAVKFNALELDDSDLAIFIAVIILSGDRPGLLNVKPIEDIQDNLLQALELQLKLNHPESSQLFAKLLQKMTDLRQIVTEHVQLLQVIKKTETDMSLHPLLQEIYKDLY
# Chain of human Vitamin D Receptor (VDR), VDR (gene 7421) (P11473 whole entry, looked up): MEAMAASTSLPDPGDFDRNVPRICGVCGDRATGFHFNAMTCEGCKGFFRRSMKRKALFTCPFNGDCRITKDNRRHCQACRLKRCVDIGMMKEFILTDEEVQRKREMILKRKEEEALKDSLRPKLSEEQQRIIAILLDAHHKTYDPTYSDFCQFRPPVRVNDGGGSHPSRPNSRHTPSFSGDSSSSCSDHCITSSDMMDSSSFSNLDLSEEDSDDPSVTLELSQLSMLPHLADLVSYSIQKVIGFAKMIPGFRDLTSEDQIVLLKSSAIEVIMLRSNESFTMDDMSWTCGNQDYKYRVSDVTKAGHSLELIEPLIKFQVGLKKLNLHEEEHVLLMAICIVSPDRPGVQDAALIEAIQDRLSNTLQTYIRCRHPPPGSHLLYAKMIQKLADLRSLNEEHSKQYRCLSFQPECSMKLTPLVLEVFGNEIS
# Chain of Retinoic acid receptor RXR-alpha (Homo sapiens) (P19793 whole entry, looked up, the tested form may be a part): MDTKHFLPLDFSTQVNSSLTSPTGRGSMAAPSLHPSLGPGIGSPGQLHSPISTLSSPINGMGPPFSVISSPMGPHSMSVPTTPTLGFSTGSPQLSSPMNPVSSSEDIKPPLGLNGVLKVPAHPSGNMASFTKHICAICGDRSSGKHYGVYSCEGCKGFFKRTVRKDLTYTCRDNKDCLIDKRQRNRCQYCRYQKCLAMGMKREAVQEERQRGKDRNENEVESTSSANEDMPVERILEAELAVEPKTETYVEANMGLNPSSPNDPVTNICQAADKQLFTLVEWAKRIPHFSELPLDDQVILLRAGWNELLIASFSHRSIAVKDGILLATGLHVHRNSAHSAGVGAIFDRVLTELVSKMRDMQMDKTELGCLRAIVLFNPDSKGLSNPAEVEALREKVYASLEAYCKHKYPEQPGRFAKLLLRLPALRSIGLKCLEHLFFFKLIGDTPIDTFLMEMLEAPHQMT
smiles,measurement,setting,value
CC=CC(=O)N(CC)c1ccccc1C,outcome,[1],inactive
same,outcome,[2],inactive
same,outcome,[3],inactive
same,outcome,[4],inactive
same,outcome,[5],inactive
same,outcome,[6],inactive
O=C(O)Cc1c(Cl)ccc(Cl)c1Cl,outcome,[1],inactive
same,outcome,[7],inactive
same,outcome,[8],inactive
same,outcome,[9],inactive
same,outcome,[5],inactive
O=CN1CCCCC1,outcome,[10],inactive
same,outcome,[9],inactive
same,outcome,[11],inactive
same,outcome,[6],inactive
CC1(C)[C@H]2CC[C@]1(C)C(=O)C2,outcome,[1],inactive
same,outcome,[7],inactive
same,outcome,[8],inactive
same,outcome,[4],inactive
same,outcome,[9],inactive
NCCCN1CCN(CCCN)CC1,outcome,[10],inactive
same,outcome,[7],inactive
same,outcome,[8],inactive
same,outcome,[3],inactive
same,outcome,[11],inactive
same,outcome,[5],inactive
same,outcome,[6],inactive
CC(C)c1ccc(C#N)cc1,outcome,[10],inactive
same,outcome,[7],inactive
same,outcome,[3],inactive
same,outcome,[4],inactive
same,outcome,[9],inactive
Cn1c(=O)[nH]c2ncn(C)c2c1=O,outcome,[10],inactive
same,outcome,[7],inactive
same,outcome,[8],inactive
same,outcome,[3],inactive
same,outcome,[11],inactive
same,outcome,[6],inactive
OCCc1ccncc1,outcome,[1],inactive
same,outcome,[10],inactive
same,outcome,[2],inactive
same,outcome,[3],inactive
same,outcome,[5],inactive
same,outcome,[6],inactive
CC[C@H]1OC(=O)[C@H](C)[C@@H](O[C@H]2C[C@@](C)(OC)[C@@H](O)[C@H](C)O2)[C@H](C)[C@@H](O[C@@H]2O[C@H](C)C[C@H](N(C)C)[C@H]2O)[C@](C)(O)C[C@@H](C)C(=NOCOCCOC)[C@H](C)[C@@H](O)[C@]1(C)O,outcome,[1],inactive
same,outcome,[10],inactive
same,outcome,[7],inactive
same,outcome,[4],inactive
same,outcome,[11],inactive
same,outcome,[6],inactive
O=C1CCCC(=O)O1,outcome,[1],inactive
same,outcome,[7],inactive
same,outcome,[3],inactive
same,outcome,[4],inactive
same,outcome,[5],inactive
same,outcome,[6],inactive
CC(=O)OCc1ccco1,outcome,[10],inactive
same,outcome,[7],inactive
same,outcome,[3],inactive
same,outcome,[4],inactive
same,outcome,[6],inactive
C=C[Si](C)(C)O[Si](C)(C)C=C,outcome,[1],inactive
same,outcome,[10],inactive
same,outcome,[8],inactive
same,outcome,[3],inactive
same,outcome,[4],inactive
same,outcome,[9],inactive
same,outcome,[5],inactive
same,outcome,[6],inactive
Cn1c([N+](=O)[O-])cnc1COC(N)=O,outcome,[10],inactive
same,outcome,[5],inactive
same,outcome,[6],inactive
C(=CC=Nc1ccccc1)C=CNc1ccccc1,outcome,[1],inactive
same,outcome,[10],inactive
same,outcome,[7],inactive
same,outcome,[8],inactive
same,outcome,[9],inactive
same,outcome,[6],inactive
COc1ccc(C(Cl)=C(c2ccc(OC)cc2)c2ccc(OC)cc2)cc1,outcome,[1],inactive
same,outcome,[10],inactive
same,AC50,[7],3.67 µM (active)
same,outcome,[8],inactive
same,outcome,[4],inactive
same,outcome,[9],inactive
same,outcome,[6],inactive
Cc1ccc2oc(=O)ccc2c1,outcome,[10],inactive
same,outcome,[2],inactive
same,outcome,[7],inactive
same,outcome,[3],inactive
same,outcome,[9],inactive
same,outcome,[11],inactive
same,outcome,[5],inactive
same,outcome,[6],inactive
O=Cc1ccc(CO)o1,outcome,[10],inactive
same,outcome,[4],inactive
same,outcome,[6],inactive
CC(C)CC(O)Cc1ccccc1 (stereo not given),outcome,[10],inactive
same,outcome,[2],inactive
same,outcome,[7],inactive
same,outcome,[8],inactive
same,outcome,[11],inactive
same,outcome,[5],inactive
same,outcome,[6],inactive
C=C(C)[C@H]1CC=C(C)CC1,outcome,[10],inactive
same,outcome,[7],inactive
same,outcome,[8],inactive
same,outcome,[3],inactive
same,outcome,[4],inactive
same,outcome,[9],inactive
same,outcome,[11],inactive
Nc1nc2ccccc2[nH]1,outcome,[1],inactive
same,outcome,[2],inactive
same,outcome,[7],inactive
same,outcome,[5],inactive
same,outcome,[6],inactive
